# From PubChem BioAssay (NCATS)
# Inconclusive results are not listed. Unmarked numbers belong to inactive results. The source made the active and inactive calls. Calls come from the whole dose curve; as a rule, active = well fitted inhibition curve with a large enough effect; inconclusive = small, poorly fitted or top-dose-only effect; inactive = flat fitted curve, though single readings scatter.
# Experiments:
# CRL-7250 = normal cell line; test: Cytotoxic Profiling of Annotated Libraries Using Quantitative High-Throughput Screening (AID 1296008); conditions: Five cell lines viability, CellTiter-Glo ATP luminescence, 48-72 h; max response: active compounds read low; note: potency is the fitted concentration of half-maximal effect; for max response: % is set by controls: 0 for no effect and ±100 for the full control effect
# In short: (§1)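 Compounds were pin-transferred onto cells and incubated 48 or 72 hr at 37 degree Celsius, 95% humidity. CellTiter-Glo was added, plates sat 10 min at room temperature, then ATP-coupled luminescence was imaged as the viability read-out.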
# HEK293 = test: as above; conditions: Five cell lines viability, CellTiter-Glo ATP luminescence, 48-72 h; max response: active compounds read low
# In short: as §1
# HaCat [1] = test: as above; conditions: Five cell lines viability, CellTiter-Glo ATP luminescence, 48-72 h; max response: active compounds read low
# In short: as §1
# NIH3T3 = test: as above; conditions: Five cell lines viability, CellTiter-Glo ATP luminescence, 48-72 h; max response: active compounds read low
# In short: as §1
# HACAT [2] = test: qHTS assay to identify novel small-molecules to repurpose for Merkel cell carcinoma treatment (AID 1296009); conditions: MCC and control cell lines, CellTiter-Glo viability, 72 h; at 44.8 µM (top of the series) unless noted
# In short: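 qHTS format: cells treated with library compounds in DMSO across 8 (NPC) or 11 (MIPE) concentrations. Readout after 72 hr at 37 degree celsius was CellTiter-Glo luminescence.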
# Note: nearly all actives have a fitted effect of over 60% in size.
structure (smiles),measurement,setting,value
COc1cc2c(cc1OC(C)C)[C@H](c1ccc(Cl)cc1)N(c1ccc(N(C)CC3CCC(N4CCN(C)C(=O)C4)CC3)cc1)C(=O)C2 (some centres undefined),Potency,CRL-7250,18.4 µM (active)
same,max response,HEK293,-97.2%
COC1CC(=O)C23C(=O)NC(Cc4c[nH]c5ccccc45)C2C(C)C2(C)OC2C3/C=C/CC(C)CC1O (centres undefined),Potency,CRL-7250,5.02 µM (active)
same,Potency,HEK293,7.09 µM (active)
COc1cc(S(C)(=O)=O)ccc1Nc1nc2ccc(-c3ccc(NC(=O)[C@H](C)c4ccc(F)cc4)cc3)cn2n1,outcome,CRL-7250,inactive
same,Potency,HEK293,0.331 µM (active)
Fc1ccc(-c2nc(C3CCNCC3)sc2-c2ccnc(NC3CC3)n2)cc1,outcome,CRL-7250,inactive
same,Potency,HEK293,1.64 µM (active)
same,Potency,HaCat [1],5.17 µM (active)
CC(C)S(=O)(=O)Nc1ccc(F)c(C(=O)c2c[nH]c3ncc(-c4cccnc4)cc23)c1F,Potency,CRL-7250,18.4 µM (active)
same,Potency,HEK293,14.6 µM (active)
C=C1CC[C@@H]2[C@](C)(CO)[C@H](O)CC[C@@]2(C)[C@@H]1C/C=C1/C(=O)OCC1O (some centres undefined),Potency,CRL-7250,18.4 µM (active)
same,Potency,HEK293,7.31 µM (active)
same,max response,HaCat [1],-10.5%
C=C1C(=O)O[C@H]2/C=C(/C)[C@@H](OC(C)=O)C/C=C(\C)C[C@@H](OC(=O)/C(=C/C)COC(=O)/C(=C/C)CO)[C@@H]12,Potency,CRL-7250,8.93 µM (active)
same,Potency,HEK293,3.17 µM (active)
Cc1ccc(C(=O)Nc2ccc(CN3CCN(C)CC3)c(C(F)(F)F)c2)cc1C#Cc1cnc2[nH]ncc2c1,Potency,CRL-7250,0.058 µM (active)
same,Potency,HEK293,5.8 µM (active)
same,Potency,HaCat [1],1.64 µM (active)
same,Potency,NIH3T3,0.58 µM (active)
CC(C)=C1C[C@@]2(C)C(=CC1=O)CC[C@@H](OC(=O)/C(C)=C/CO)[C@@H]2C,Potency,CRL-7250,3.21 µM (active)
same,Potency,HEK293,1.28 µM (active)
same,outcome,HaCat [1],inactive
same,max response,NIH3T3,-20.7%
same,outcome,HACAT [2],inactive
C=C(C)Cn1c(SCC(=O)c2cccs2)nc2sc3c(c2c1=O)CCCC3,max response,CRL-7250,-0.048%
same,Potency,HEK293,1.64 µM (active)
same,max response,HaCat [1],2.85%
same,Potency,NIH3T3,1.84 µM (active)
CC(=O)C1=C(O)C=C2Oc3c(C(C)=O)c(O)c(C)c(O)c3[C@]2(C)C1=O,outcome,CRL-7250,inactive
same,max response,HEK293,0.521%
same,outcome,HaCat [1],inactive
same,outcome,NIH3T3,inactive
same,outcome,HACAT [2],inactive
COC(=O)c1cc2c(C(F)(F)F)cc(-c3ccccc3)cc2n1O,max response,CRL-7250,-4.54%
same,max response,HEK293,0.379%
same,outcome,HaCat [1],inactive
same,outcome,NIH3T3,inactive
same,outcome,HACAT [2],inactive
COC(=O)Nc1cc(Nc2cc(NC3CC3)c3ncc(C#N)n3n2)c(Cl)c(N2CCN(C)CC2)c1,Potency,CRL-7250,9.33 µM (active)
same,Potency,HEK293,1.32 µM (active)
same,Potency,HaCat [1],0.741 µM (active)
same,Potency,NIH3T3,14.8 µM (active)
N#Cc1cc(-c2ccnc(Nc3ccc(N4CCOCC4)cc3)n2)ccc1OC1CCOCC1,Potency,CRL-7250,4.11 µM (active)
same,Potency,HEK293,7.31 µM (active)
same,outcome,HaCat [1],inactive
same,Potency,NIH3T3,11.6 µM (active)
same,outcome,HACAT [2],inactive
Cc1cc(-c2ncc(-c3cccnc3)cc2/C=C/c2ccccc2)cnc1-c1cccnc1,outcome,CRL-7250,inactive
same,Potency,HEK293,2.59 µM (active)
same,outcome,HaCat [1],inactive
same,max response,NIH3T3,3.84%
same,outcome,HACAT [2],inactive
C=C(C)C(=O)OC1CC2(C)OC(=CC2=O)C(=C)CC2OC(=O)C(=C)C12 (centres undefined),Potency,CRL-7250,3.21 µM (active)
same,Potency,HEK293,0.718 µM (active)
same,Potency,HaCat [1],5.08 µM (active)
same,Potency,NIH3T3,2.86 µM (active)
C=C[C@@]12COC(=O)C(=C)[C@@H]1[C@@H](O)[C@H](C(=C)C(=O)OC)[C@@H](O)C2,max response,CRL-7250,-65.9%
same,max response,HEK293,-86.5%
same,max response,HaCat [1],-29%
same,max response,NIH3T3,-16.2%
CNc1cc2[nH]c(=O)n(-c3ccc(NC(=O)NS(=O)(=O)c4ccc(Cl)s4)cc3)c(=O)c2cc1F,outcome,CRL-7250,inactive
same,max response,HEK293,-0.0272%
same,outcome,HaCat [1],inactive
same,max response,NIH3T3,2.24%
same,outcome,HACAT [2],inactive
Cc1cccc(CC(=O)N2CCc3c2ccc(-c2cn(C)c4ncnc(N)c24)c3F)n1,Potency,CRL-7250,1.84 µM (active)
same,Potency,HEK293,5.8 µM (active)
same,outcome,HaCat [1],inactive
same,max response,NIH3T3,3.48%
same,outcome,HACAT [2],inactive
C=C1C(=O)O[C@@H]2C3C(=C(C)[C@@H](O)[C@@H](OC(=O)/C(=C/C)COC(C)=O)[C@@H]12)C(=O)[C@H]1O[C@@]31C (some centres undefined),Potency,CRL-7250,6.32 µM (active)
same,Potency,HEK293,1 µM (active)
same,Potency,HaCat [1],3.17 µM (active)
same,Potency,NIH3T3,2.24 µM (active)
CC(/C=C/C(=O)NO)=C\[C@@H](C)C(=O)c1ccc(N(C)C)cc1,Potency,CRL-7250,2.91 µM (active)
same,Potency,HEK293,1.16 µM (active)
same,Potency,HaCat [1],0.92 µM (active)
same,Potency,NIH3T3,1.3 µM (active)
